# From PubChem BioAssay (NCI)
# About 83,000 compounds went through this panel and 20% of them were active in at least one assay; those are over-represented in the sample as a whole.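 Note: values are percent growth. 100 is the growth of untreated cells, values between 100 and 0 indicate rising inhibition; between -100 and 0 indicates cell death.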 A number with no mark means an inactive call. Active and inactive are the calls of the source. Rule for the calls: active = growth percent below 10; inactive = the rest.
# Test system: HOP-92 NSCLC
# Assay: NCI-60 one-dose screen, 48 h (100 = growth as untreated, 0 = no growth, -100 = all killed)
# Settings: 10 µM unless noted
row,Structure (SMILES),growth
1,O=C(Cc1ccc(F)c(Cl)c1)Nc1cc(C2(C(F)(F)F)CC2)nn1CC1CCCCC1,-14.9% (active)
2,O=C(S)CNC(=O)c1ccccc1,74.7%
3,COc1cc(CCC[P+](c2ccccc2)(c2ccccc2)c2ccccc2)c(OC)c(OC)c1OC,61.8%
4,COc1cc2cc(Oc3ccc(NC(=O)Nc4ccc(Cl)c(C(F)(F)F)c4)cc3)c(C)nc2cc1OCCN1CCOCC1,20.5%
5,Cc1cc2nc3cc(C)c(N)cc3[n+](-c3ccccc3)c2cc1N,41.5%
6,CN1CCN(c2ccc(-c3cc4c(Nc5ccc(F)c(Cl)c5)ncnn4c3)cc2)CC1,76.8%
7,COc1ccc(S(=O)(=O)n2cc(C3OC(c4cc(OC)c(OC)c(OC)c4)=NN3C(C)=O)c3ccccc32)cc1OC (stereo not drawn),63.9%
8,COc1nc2ccc(C)cc2cc1-c1nc2c(cnn2-c2ccccc2)c(=O)[nH]1,78.9%
9,Cc1cccc2c3c(sc12)C(c1ccc(Cl)cc1)C(C#N)=C(N)O3 (stereo not drawn),89.7%
10,CN(C)c1ccc2nc3ccc(=[N+](C)C)c([N+](=O)[O-])c-3sc2c1,38.7%
11,Cc1ccc(C(=O)N/N=C/c2cccc(Oc3ccccc3)c2)cn1,71.6%
12,Cc1c(C(=O)N[C@@H](Cc2ccccc2)C(=O)C(=O)NCc2ccc(F)cc2)[nH]c2ccccc2c1=O,94.4%
13,Cc1c(C(=O)NCCCc2ccccc2)sc2ncc(-c3ccc(Br)cc3)n12,113%
14,COc1ccc(-c2conc2-c2ccccc2)cc1,71.4%
15,Cc1ccccc1C(=O)NN,80.6%
16,CCS(=O)(=O)c1ncnc2nc[nH]c12,77.1%
17,CCCCC[C@H](O)C/C=C1/C(=O)C=C[C@@H]1C/C=C\CCCC(=O)O,97.2%
18,C=C1CC[C@H](C(C)C)[C@@H]2[C@H]1[C@H]1CC(=C)[C@@H](O)CC[C@@](C)(O)[C@@H]2O1,86.3%
19,COc1ccc(-c2[nH]c3ccc(OC)cc3c2/C=C(\C#N)S(=O)(=O)c2ccccc2)cc1,29.2%

row,Structure (SMILES),growth
1,COc1ccc(C(=O)n2nc(-c3ccccc3)nc2N)cc1OC,67%
2,O=c1ccn(Cc2cn(-c3c4ccccc4nc4ccccc34)nn2)c(=O)[nH]1,84.7%
3,CC/C=C\C[C@@H](O)C/C=C1/C(=O)C=C[C@H]1C/C=C\CCCC(=O)OC,22.9%
4,CCCCn1c(=O)c(-c2cc(-c3ccc(Cl)cc3)nc(-c3ccc(Cl)cc3)c2)cc2cc(Cl)ccc21,94.2%
5,Cc1nc2cnc(N)c(C#Cc3cncc(C(=O)Nc4ccc(CN5CCN(C)CC5)c(C(F)(F)F)c4)c3)c2nc1C,-39% (active)
6,O=C1/C(=C/c2ccc(F)cc2)Sc2c(Br)cccc21,-3.06% (active)
7,Cc1ccc(-c2nc(N3CCN(C(=O)c4ccc(OC(F)(F)F)cc4)CC3)c3ccccc3n2)cc1,103%
8,CCOC(=O)c1c2c(n(-c3ccc(C#N)cc3)c1-c1ccccc1)C=CCC2,98.4%
9,CCOc1c(B(O)O)cccc1-c1nc2ccc3[nH]ncc3c2c2c1CCCC2,33.5%
10,CCOC(=O)C1=C(N)Oc2c(sc3c(CC)cccc23)C1c1ccc(F)cc1 (stereo not drawn),63.5%
11,CCCCCCn1c(-c2ccc(C(=O)O/N=C(\N)c3ccc4ccccc4c3)cc2)nc(-c2ccccc2)c1-c1ccccc1,16%
12,C=C(C)C1CCC2(C)OC2C1 (stereo not drawn),117%
13,Clc1ccc(C(/C=C/c2sc(Cl)nc2Cl)=N/Nc2cc(Cl)cc(Cl)c2)cc1,93%
14,c1ccc2c(-c3nc(-c4c[nH]c5ccncc45)cs3)c[nH]c2c1,49.2%
15,c1ccc(CO[C@H]2CO[C@H]3[C@@H]2OC[C@@H]3Oc2ccc(Nc3ncnc4ccsc34)cc2)cc1,65%
16,COc1cc2cc(Oc3ccc(NC(=O)Nc4ccc(Cl)c(Cl)c4)cc3)c(C)nc2cc1OCCN1CCOCC1,76.8%
17,Cc1nc2ccccc2c(/C=C/c2ccccc2)c1C(=O)/C=C/c1ccc(C(F)(F)F)cc1,-64.8% (active)
18,CCOC(=O)c1nc(Nc2ccc(C(C)=O)cc2)sc1C,108%
19,CCOC(=O)Nc1ccc(-c2nc(-c3cccc(OCCN4CCOCC4)c3)c(-c3ccnc(Br)c3)[nH]2)cc1,54.1%
